Assay outcomes: PubChem, National Center for Advancing Translational Sciences (NCATS)
RORgamma inh – inhibitors of mouse ROR gamma transcriptional activity | Drosophila S2 Gal4-RORgamma UAS-luciferase reporter, 20 h | Potency, µM (top dose mostly 53.6 µM), inactives show at the highest dose activity change, negative = inhibition, usual class: inhibitors | P51450 | 310,000 tested, 5.4% active; also: nearly all actives have a fitted effect of over 60% in size
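Stably transfected Drosophila Schneider cells are the test system, with ROR gamma fused to Gal4 and luciferase under UAS control; luminescence is read after 20 hr of 700 uM copper sulfate induction at ambient temperature.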
DT40 TDP1 CPT – DT40-hTDP1 cell growth loss with CPT; chicken DT40 Tdp1-/-;hTDP1 cells + 20 nM CPT, ATP luminescence, 48 h; 420,000 tested, 12% active; Potency, µM (doses to about 46.2 µM), inactives show top-dose activity change, negative = growth inhibition, hits mostly inhibitors; also: nearly all actives have a fitted effect of over 55% in size
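Chicken DT40 Tdp1-/- cells stably complemented with human TDP1 were seeded at 400 cells/well in medium containing 20 nM camptothecin, exposed to pin-transferred compounds, and grown at 37 °C for at least 48 hr. Viability was read as ATP luminescence.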
TDP1 block – inhibitors of human tyrosyl-DNA phosphodiesterase TDP1 | Q9NUW8 | recombinant TDP1, AlphaScreen DNA substrate cleavage | Potency, µM (top dose mostly 130 µM), for inactives: at the highest dose activity change, negative = inhibition, most hits filed as inhibitors | 350,000 tested, 0.28% active | AID 485290; also: nearly all actives have a fitted effect of over 40% in size
Target sequence (Q9NUW8 whole entry, looked up): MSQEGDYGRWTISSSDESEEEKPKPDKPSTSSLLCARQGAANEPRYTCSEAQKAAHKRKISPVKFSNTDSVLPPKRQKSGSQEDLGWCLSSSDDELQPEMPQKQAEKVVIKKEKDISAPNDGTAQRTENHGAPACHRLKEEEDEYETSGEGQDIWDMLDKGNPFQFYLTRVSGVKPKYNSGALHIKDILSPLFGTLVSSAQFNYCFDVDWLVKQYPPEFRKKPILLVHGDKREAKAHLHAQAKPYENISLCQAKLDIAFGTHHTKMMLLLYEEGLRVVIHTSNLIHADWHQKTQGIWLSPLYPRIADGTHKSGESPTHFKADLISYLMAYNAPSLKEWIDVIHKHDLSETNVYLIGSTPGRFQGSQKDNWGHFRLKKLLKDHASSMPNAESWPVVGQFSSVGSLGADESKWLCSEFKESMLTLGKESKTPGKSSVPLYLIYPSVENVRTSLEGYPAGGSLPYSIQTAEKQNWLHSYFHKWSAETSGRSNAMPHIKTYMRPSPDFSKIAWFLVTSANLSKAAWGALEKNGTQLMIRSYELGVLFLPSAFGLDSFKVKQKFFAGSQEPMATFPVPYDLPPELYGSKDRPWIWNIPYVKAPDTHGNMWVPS
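Signal: AlphaScreen proximity between streptavidin donor and anti-FITC acceptor beads on intact substrate. Reaction: Tdp1 1 nM, substrate 15 nM final, 5 min RT after 15 min compound preincubation.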
Gal4-VP16 FLuc – counter-screen for ROR gamma inhibitors: Gal4-VP16 reporter. Drosophila S2 Gal4-VP16 UAS-luciferase, luminescence, 20 h. Potency, µM (series often up to 53.6 µM), without a hit: top-dose activity, negative = inhibition, usual class: inhibitors. 310,000 tested, 3.5% active;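 also: Gal4-VP16 expression switched on by copper sulfate through the metallothionein promoter; nearly all actives have a fitted effect of over 50% in size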
DT40 TDP1 no CPT – qHTS for Inhibitors of human tyrosyl-DNA phosphodiesterase 1 (TDP1): qHTS in cells in absence of CPT; Potency, µM (top dose mostly 46.2 µM), inactives show at the highest dose activity change, negative = growth inhibition, hits mostly inhibitors; AID 686978, 2013; DT40 Tdp1-/- hTDP1 cells, no CPT, ATP luminescence, 48 h; 420,000 tested, 15% active; also: nearly all actives have a fitted effect of over 55% in size
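Compound effects on proliferation are scored in DT40 Tdp1-/-;hTDP1 cells in the absence of CPT. ATP levels (CellTiter-Glo luminescence) are recorded after a ≥48 hr, 37 °C incubation.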
Starred values were filed as active, the others as inactive; ? = inconclusive; . = no result given; ! = not active in a repeat; [ ] = dose if it differs, or a comment. An excerpt weighted towards active compounds, which were near 19% of everything screened. Calls follow the shape of the dose curve; as a rule, active = well fitted curve in the direction sought with a large enough effect; inconclusive = small, poorly fitted or top-dose-only effect, or another doubt; inactive = no such curve, though single readings can be large; an effect the other way counts as inactive or inconclusive. % is scaled to controls: 0 for no effect and ±100 for the full control effect; potency is read from the fitted curve at half-maximal effect.

SMILES | RORgamma inh | DT40 TDP1 CPT | TDP1 block | Gal4-VP16 FLuc | DT40 TDP1 no CPT
CC(=O)Nc1ccc(N=Nc2c(C)[nH]n(C(N)=S)c2=O)cc1 | 3.98µM* | -16.0% | -5.3% | -0.1% | -13.3%
O=C(O)CCCN1C(=O)/C(=C\c2ccco2)SC1=S | 3.98µM* | 3.8% | 22.4µM* | 1.26µM* | 12.9%
COCCN1CCN(Cc2cn[nH]c2-c2cc3ccccc3o2)CC1 | 30.3% | 3.8% | -2.5% | -0.3% | -5.6%
CS(=O)(=O)c1nc([N+](=O)[O-])nn1CCCc1ccccc1 | . | 6.51µM* | . | . | 13µM*
Cc1c(C(=O)N(C)C2CCCCC2)sc2ncnc(N3CCN(c4ccccc4F)CC3)c12 | 15.4% | 18.4µM* | 5.4% | -13.6% | 18.4µM*
CSCCC(NC(=O)c1ccccc1Cl)C(=O)NCCOc1ccccc1 (stereo not given) | . | ? | 2.7% | . | -15.9%
COc1cc(OC)c(OC)cc1/C=N/NC(=S)NCC1CCCO1 (stereo not given) | 6.31µM* | 7.31µM* | 9.8% | 14.1µM* | ?
Cc1cc(NC(=O)CSc2nnc3c4c(C)c(C)sc4ncn23)no1 | 0.8% | ? | 2.9% | -6.1% | 17.8µM*
CCOc1ccc(CCNC(=O)c2cc3cccc4c3n2CCS4)cc1 | . | 9.2µM* | -2.8% | . | ?
Cc1cccnc1C1=NOC(Cc2ccccc2)C(=O)N1CCOc1ccc(F)cc1 (stereo not given) | . | 16.4µM* | . | . | 23.1µM*
O=C1C=C(c2cc3ccccc3s2)C[C@@H](c2ccc3c(c2)OCO3)C1 | . | -23.8% | 2.8% | . | ?
CC(C)C(CCNC1CCN(C)CC1)c1ccc(Cl)cc1 (stereo not given) | -44.3% | 4.61µM* | . | -9.0% | 3.26µM*
FC(F)(F)c1nnc2c(Sc3ccccc3)nc3ccc(Cl)cc3n12 | -36.9% | 0.651µM* | -2.0% | 4.1% | 0.581µM*
CC(=O)NC(CC(=O)Nc1ccc(S(=O)(=O)N2CCCCC2)cc1)c1ccccc1 (stereo not given) | 26.9% | ? | 1.0% | ? | 6.9%
COC(=O)c1cc(=O)nc2sc(-c3cccs3)nn12 | 8.8% | 0.7% | 2.2% | 3.8% | -21.7%
O=C(/C=C/c1cccc(F)c1)N(c1ccccn1)C1CCCCC1 | 41.7% | 13µM* | 5.5% | 3.0% | ?
C/C=C1\NC(=O)[C@H](CC(N)=O)N(C)C(=O)C([C@@H](C)O)NC(=O)C(CCCc2ccc(OC)cc2)NC(=O)[C@H](C(C)C)NC(=O)/C(=C\C)NC(=O)[C@H](O)[C@@H](C[C@@H](O)CCCCCCC)NC(=O)[C@H](C)NC(=O)CN(C)C(=O)[C@H](CCC(N)=O)NC1=O (stereo not given in full) | . | 7.31µM* | . | . | 8.2µM*
CC(CC(=O)Nc1nccs1)c1ccccc1 (stereo not given) | -41.3% | 3.1% | . | -10.7% | ?
CCN(CC)S(=O)(=O)c1ccc2c(c1)nc(CCC(=O)OCC(=O)Nc1c(F)cccc1F)n2C | -1.6% | 0.2% | 5.3% | 6.2% | -4.9%
Cc1ccc(NC(=O)c2oc3ccc(S(=O)(=O)N4CCC5(CC4)OCCO5)cc3c2C)cc1C | 34.0% | 8.2µM*! | 10.4% | -9.4% | ?
COc1cccc(C(=O)Nc2cc(NC(=O)c3cccs3)ccc2C)c1 | -5.5% | -23.5% | 6.31µM* | -7.4% | -19.3%
O=C(O)c1cccc(O)c1O | . | -7.0% | . | . | 1.5%
Cc1ccc(C(=O)N/C(=C/c2ccc(-c3cccc([N+](=O)[O-])c3)o2)C(=O)NC(C)(C)C)cc1 | 4.8%[10 µM] | ? | 0.0% | -18.3% | 13µM*
CCc1cccc(NC(=O)Cc2ccc([N+](=O)[O-])cc2)c1 | -0.3% | -3.2% | -1.9% | -1.5% | ?
CN(C)CCN1C(=O)C2C(C(=O)Nc3cc(Cl)cc(Cl)c3)C3C=CC2(O3)C1C(=O)NC1CCCCC1 (stereo not given) | 9.2% | 3.6% | -0.5% | 2.8% | -2.2%
SMILES | RORgamma inh | DT40 TDP1 CPT | TDP1 block | Gal4-VP16 FLuc | DT40 TDP1 no CPT
CC(=O)Nc1ccc(C(=O)Nc2ccc(S(=O)(=O)N3CCOCC3)cc2)cc1 | 19.9% | -2.6% | 3.4% | 3.1% | 8.7%
COc1cccc(OCc2cc(C(=O)N3CCC(c4ccncc4)CC3)no2)c1 | -32.5% | 14.6µM* | 4.0% | ? | 8.2µM*
O=c1cc(CN2CCN(Cc3ccccc3)CC2)c2cc(Cl)ccc2o1 | 5.4% | -11.7% | -2.9% | -4.8% | -19.2%
CCNC(=S)N/N=C(\C)c1ccc2ccccc2c1 | 2.82µM* | . | 7.7% | 7.08µM* | .
Cc1cc(-c2ccc(S(=O)(=O)Nc3ccccc3C)cc2)on1 | . | 5.17µM* | 0.0% | . | 4.61µM*
Cc1ccc2[nH]c(=O)c(CN(C)C(=O)c3cccs3)cc2c1 | 24.4% | ? | 0.0% | 10.1% | -23.3%
